Among the data in the supplement of paper PMC13380429 are morphology score values, retold here.

The assay concerns Vero E6 infected with SARS-CoV-2. Nature of the assay: morphology score (similarity to uninfected cells); higher = more like uninfected cells. To be noted: 24 h.
On to `CC[N+](CC)(CC(=O)Nc1c(C)cccc1C)Cc1ccccc1` [denatonium-benzoate] (10 µM), for which the morphology score is 0.144.
As to `Cc1ccc(C(=O)N(CCCN)[C@@H](c2nc3cc(Cl)ccc3c(=O)n2Cc2ccccc2)C(C)C)cc1` [ispinesib] (0.833333 µM), the morphology score is -0.37.
Under `Cn1cc(C(=O)c2cccc3ccccc23)cc1C(=O)O` [napirimus] (10 µM) stands 0.122; under `CC[C@@H](C)c1ccc(NC(=O)Cn2cnc3c2c(=O)n(C)c(=O)n3C)cc1` (racemic) (10 µM), 0.119.
Under `CCCCCCOC(=O)CCC(=O)CN` [hexaminolevulinate] (10 µM) stands 0.0924.
Next, `CCN(CCNC(=O)Nc1ccccc1Br)c1cccc(C)c1` (10 µM): -0.0408; `COc1cc(-c2cc(-c3cccc(O)c3)cnc2N)cc(OC)c1OC` (10 µM): 0.51; `Cc1cc(C)nc(NS(=O)(=O)c2ccc(N)cc2)n1` [sulfamethazine] (10 µM): 0.0855.
As for `O=C(COc1ccc(Cl)cc1)N[C@H]1CC[C@H](NC(=O)COc2ccc(Cl)cc2)CC1` (10 µM), the morphology score is -0.175.
Next, `CCCCCCCCN=c1ccn(CCCCCCCCCCn2ccc(=NCCCCCCCC)cc2)cc1` [octenidine] (0.833333 µM): -0.0145.
Under `CCOc1ccccc1OCC1CNCCO1` (stereo not drawn) [viloxazine] (10 µM) stands 0.0033.
Under `COc1cccc(OCCCN)c1-c1cc(Nc2cnc(C#N)cn2)n[nH]1` (10 µM) stands -0.0952; under `CCOCCn1c(C2CCN(CCc3ccc(C(C)(C)C(=O)O)cc3)CC2)nc2ccccc21` [bilastine] (10 µM), 0.144; under `CC(=O)NCCc1c[nH]c2ccccc12` [N-acetyltryptamine] (10 µM), 0.0383.
For the molecule `CSc1ccc(C(=O)c2[nH]c(=O)[nH]c2C)cc1` [enoximone] (10 µM), the morphology score turned out to be 0.104.
Next, `Nc1ccc(S(=O)(=O)Nc2ccnn2-c2ccccc2)cc1` [sulfaphenazole] (10 µM): 0.178; `C[C@]12CC[C@H](O)CC1=CC[C@@H]1[C@@H]2CC[C@]2(C)C(c3cccnc3)=CC[C@@H]12` [Abiraterone (CB-7598)] (10 µM): -0.0295; `COc1cc(N)c(Cl)cc1C(=O)OCCN1CCCCC1` (10 µM): 0.128.
Next, `CC(C)CNc1ccnc(NCc2csc(-c3ccccc3)n2)n1` (0.833333 µM): -0.0256; `C[C@@H]1CCC[C@H](C)N1NC(=O)c1ccc(Cl)c(S(N)(=O)=O)c1` [clopamide] (10 µM): -0.0797.
Next, `O=C(O)c1c(Sc2ccccc2)c2cc(Cl)ccc2n1Cc1ccc(Cl)cc1` (10 µM): 0.149; `BrC1C(Br)C(Br)C(Br)C(Br)C1Br` (stereo not drawn) [1,2,3,4,5,6-hexabromocyclohexane] (10 µM): 0.416.
In the case of `Cc1cc(C)c(S(=O)(=O)n2cc(C)cc2C)c(C)c1` (10 µM), the morphology score was 0.0664.
Next, `Cc1nc2sccn2c(=O)c1CCN1CCC(=C(c2ccccc2)c2ccc(F)cc2)CC1` (10 µM): 0.149; `O=C1NC(=O)c2cc(Nc3ccccc3)c(Nc3ccccc3)cc21` (10 µM): 0.39.
Under `Cc1[nH]c2ccccc2c1CCNC(=O)c1cccs1` (10 µM) stands 0.142; under `Cn1nnc(-c2ccc(-c3ccc(N4C[C@H](COP(=O)(O)O)OC4=O)cc3F)cn2)n1` [tedizolid-phosphate] (10 µM), 0.194.
Under `N[C@@H](Cc1ccc(O)cc1)C(=O)O` [plovamer-acetate] (10 µM) stands 0.0812.
